Measured values taken from PubChem BioAssay AID777 (Sanford-Burnham Center for Chemical Genomics, 2007).
In all, about 96,000 compounds went through this assay and about 19,000 (20%) were called active.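 Rule for the calls: active = blocking of liver enzyme CYP2C9 beyond about 50% at 5 µM (limit read from the data); inactive = the rest.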 The list is a sample of the results.

target: Cytochrome P450 2C9 (Homo sapiens) (UniProt P11712); assay: blockers of cytochrome P450 2C9 activity – biochemical, luminescence, ADME assay, primary screen (AID 777); conditions: CYP2C9 Supersomes, luciferin-H conversion, at 5 µM, hits give high values
Sequence (P11712 whole entry, looked up): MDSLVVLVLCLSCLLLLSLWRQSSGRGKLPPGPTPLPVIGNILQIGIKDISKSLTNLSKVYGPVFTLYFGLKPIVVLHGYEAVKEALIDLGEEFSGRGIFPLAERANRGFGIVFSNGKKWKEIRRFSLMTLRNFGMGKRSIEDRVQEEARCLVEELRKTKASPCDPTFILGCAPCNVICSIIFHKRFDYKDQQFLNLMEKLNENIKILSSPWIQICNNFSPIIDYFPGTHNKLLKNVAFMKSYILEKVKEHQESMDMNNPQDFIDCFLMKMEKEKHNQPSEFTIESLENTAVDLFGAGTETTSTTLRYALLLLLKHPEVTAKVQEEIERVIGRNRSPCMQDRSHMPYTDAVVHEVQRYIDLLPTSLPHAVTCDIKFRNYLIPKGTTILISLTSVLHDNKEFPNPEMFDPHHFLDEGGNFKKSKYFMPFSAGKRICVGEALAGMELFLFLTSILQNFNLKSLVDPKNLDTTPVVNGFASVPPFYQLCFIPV

SMILES | inhibition
N#Cc1c(C(F)(F)F)cc(-c2ccccc2)nc1SCC(=O)N1CCOCC1 | -15.6% (inactive)
CCOC(=O)N1CCN(S(=O)(=O)c2ccc(C(=O)Nc3ccc(F)cc3F)cc2)CC1 | 18.7% (inactive)
CC(=O)c1cccc(NC(=O)N2CCCC2C(=O)NCCc2ccccc2)c1 (stereo not drawn) | -8.8% (inactive)
Cc1ccc(-n2c(N)c(C(=O)N3CCOCC3)sc2=S)c(C)c1 | 8.6% (inactive)
Cc1nc2cc(S(=O)(=O)C(F)(F)F)ccc2s1 | 1.9% (inactive)
COc1ccc(/C(O)=C2\C(=O)C(=O)N(Cc3ccco3)C2c2ccc(OC)cc2OC)cc1 (stereo not drawn) | 21.7% (inactive)
C=CCn1c(N)c(S(=O)(=O)c2cccs2)c2nc3ccccc3nc21 | 86.3% (active)
Cc1ccc(SCCN2C(=O)NC(C)(C)C2=O)cc1 | 68.6% (active)
CS(=O)(=O)N1CCN(C(=O)Cc2ccccc2)CC1 | -5.4% (inactive)
CN1C(=O)c2ccc(NC(=O)C3CCCCC3)cc2C1=O | 3.3% (inactive)
COC(=O)CNC(=O)c1ccc2c(c1)S(=O)(=O)c1ccccc1C2=O | -14.1% (inactive)
O=C(NC(Nc1nc2ccc([N+](=O)[O-])cc2s1)(C(F)(F)F)C(F)(F)F)c1ccccc1 | 97.4% (active)
CN(Cc1ccccc1)Cc1ccccc1F | -5% (inactive)
COc1cc(C(=O)Nc2oc(-c3ccccc3)c(-c3ccccc3)c2C#N)cc(OC)c1OC | 43.6% (inactive)
CC(C)(C)OC(=O)c1c(N)n(CCCN2CCCC2=O)c2nc3ccccc3nc12 | -1.7% (inactive)
COc1ccc(CCN2CNc3c(c(=O)n(C)c(=O)n3C)C2)cc1OC | -29.7% (inactive)
CC(C)NS(=O)(=O)c1ccc(CCC(=O)N2CCOCC2)cc1 | 0% (inactive)
CC(C)(C)NC(=O)c1cc(NC(=O)c2ccco2)cc(NC(=O)c2ccco2)c1 | 64.8% (active)
O=C(O)c1cccnc1NC1CCCC1 | 4.1% (inactive)
CC(C)(CCl)C(=O)Nc1ccc(Sc2ccc(F)cc2)cc1 | 84.9% (active)
Cc1cccc(NC(=O)CSc2nnc(-c3ccco3)o2)c1 | 29.1% (inactive)

SMILES | inhibition
C[C@H](NC(=O)OC(C)(C)C)c1nnc(SCC(=O)Nc2ccc(Br)cc2)o1 | 50.7% (active)
CCCCc1c(O)nc2n(c1=O)CCS2 | -21.9% (inactive)
COc1nc(N=C(N)N)nc2c(C)cccc12 | -9.5% (inactive)
O=c1[nH]c(=O)n(Cc2ccco2)c2c1C(C(F)(F)F)(C(F)(F)F)N=C(c1ccco1)N2 | 1.8% (inactive)
CC(=O)c1ccc(Oc2cc(C)nc(-n3nc(C)cc3C)n2)cc1 | -5% (inactive)
CCOC(=O)c1c(C)c(C(=O)NCCc2ccc(S(N)(=O)=O)cc2)c(C)n1CC | 16.4% (inactive)
CCCNC(=O)C1CC(=O)N(c2ccc(OCC(=O)Nc3cccc(C)c3C)cc2)C1 (stereo not drawn) | 22.1% (inactive)
Cc1cc(C)c2[nH]c(=O)c(C(c3nnnn3Cc3ccc4c(c3)OCO4)N3CCCC3)cc2c1 (stereo not drawn) | 86.7% (active)
CC(C)c1ccc(C(=O)NCCCc2ccccc2)cc1 | 37.2% (inactive)
COCCCNC(=O)Cn1cc(C(=O)C2CC2)c2ccccc21 | 11.2% (inactive)
CC(O)CN(Cc1ccc(Cl)cc1)CC(C)O (stereo not drawn) | -2.8% (inactive)
Cc1csc(NC(=O)NC2(C(F)(F)F)Oc3ccccc3O2)n1 | -6.5% (inactive)
CCN(Cc1cc2cc(C)ccc2[nH]c1=O)S(=O)(=O)c1ccccc1 | 5.9% (inactive)
CCn1c(SCC(=O)Nc2ccc(S(=O)(=O)Nc3onc(C)c3C)cc2)nnc1-c1ccccc1 | 18.2% (inactive)
CC(C)Nc1ncnc2c1nnn2Cc1ccccc1 | -0.4% (inactive)
COc1ccc(N2C(=O)C3CCCN3C2c2cccc(OC)c2)cc1 (stereo not drawn) | 16.3% (inactive)
COC(=O)c1ccccc1NC(=O)CN(Cc1ccc(Cl)cc1)S(C)(=O)=O | 55.5% (active)
Cc1cc(C)c(C#N)c(SCS(=O)c2ccc(C(C)(C)C)cc2)n1 (stereo not drawn) | -50.8% (inactive)
c1ccc(-n2nnnc2N2CCOCC2)cc1 | -5.9% (inactive)
COc1ccccc1C1=Nc2cccc3cccc(c23)N1 | 24% (inactive)
Nc1c(C(=O)NCc2ccccc2)nnn1Cc1cccc(Cl)c1 | 19.3% (inactive)

SMILES | inhibition
COc1ccc(CNC(=O)C2CCC(CNc3c(N4CCOCC4)c(=O)c3=O)CC2)cc1 (stereo not drawn) | -7.6% (inactive)
O=C(Nc1ccc(F)c(Cl)c1)C1CCN(S(=O)(=O)c2cccnc2)CC1 | 9.3% (inactive)
O=C(CN1CCOCC1)Nc1cc(Cl)ccc1Cl | -138% (inactive)
CC1CCN(C(=O)CN(c2ccc(Oc3ccccc3)cc2)S(C)(=O)=O)CC1 | 50.7% (active)
Cc1ccnc(-n2sc3ccccc3c2=O)n1 | 30.1% (inactive)
O=C(NC1CCCCC1)C1CCCN(S(=O)(=O)c2cccs2)C1 (stereo not drawn) | 68.3% (active)
CCOC(=O)C1(Cc2ccc(O)cc2)NC(c2ccccc2F)C2C(=O)N(C)C(=O)C21 (stereo not drawn) | -15.1% (inactive)
Cc1noc(NS(=O)(=O)c2ccc(N3CC(O)=C(c4ccccc4)C3=N)cc2)c1C | 3.3% (inactive)
COc1cc(C2C(C#N)=C(C)NC3=C2C(=O)CC(C)(C)C3)ccc1O (stereo not drawn) | 58.5% (active)
NC(=O)c1ncc(C(F)(F)F)cc1Oc1ccc(F)cc1 | 7.9% (inactive)
C=CCn1c(SCC(=O)/C(C#N)=C(\C)N)nc2sc(C)c(C)c2c1=O | 38.5% (inactive)
CN(C)/C=C1\C=C(c2ccccc2)OC1=O | -1.5% (inactive)
COc1ccc(-c2nc3ccccc3n2CCC(C)C)cc1OC | 59.6% (active)
O=C(Nc1ncc2c(n1)-c1ccccc1OC2)c1ccc(Cl)cc1 | 25.3% (inactive)
Cc1cc(C)c(S(=O)(=O)c2ccccc2)c(OC(=O)c2c(F)cccc2Cl)n1 | 32.9% (inactive)
NNC(=O)C1CCCn2c1nc1sc3c(c1c2=O)CCCC3 (stereo not drawn) | 21.6% (inactive)
O=S(=O)(O)c1nc2ccccc2n1Cc1ccc(Cl)cc1 | 43.6% (inactive)
CN1CCN(S(=O)(=O)c2ccc(N3CCN(S(=O)(=O)c4cccs4)CC3)nc2)CC1 | 49.3% (inactive)
CC(=O)c1cccc(NC(=O)C2CCCN2S(=O)(=O)c2cccc3nsnc23)c1 (stereo not drawn) | 92.8% (active)
CC1=NC2(CCCc3c2no[n+]3[O-])N(O)C1(C)C (stereo not drawn) | 11.5% (inactive)
O=C(Nc1ccc(Sc2ccc(Br)cc2)cc1)c1ccco1 | 3.3% (inactive)
